# Experimental data published in PubChem BioAssay AID620 (Sanford-Burnham Center for Chemical Genomics, 2007).
# Screen size: about 87,000 compounds; about 360 (0.41%) were called active. This excerpt belongs to a sample that is enriched for actives. Unmarked numbers belong to inactive results. Cut-off read from the data, not from the text of the source: active = cytotoxicity above about 50%; inactive = the rest.
# Experiment: cytotoxicity in HT1080 fibrosarcoma cells, cell-based, fluorescence readout (AID 620);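 note: cells exposed to compound overnight then 4 h with Alamar Blue; 0% = vehicle DMSO and 100% = killing control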
# Conditions: HT1080 viability, at 10 µM, stronger effect = higher value
row,SMILES,cytotoxicity
1,CC(C)CC(C(=O)NC1CCCC1)N(Cc1cccs1)C(=O)c1snc(C(N)=O)c1N (centres undefined),-7.5%
2,Cc1cc(NC(=O)COC(=O)c2ccc(S(=O)(=O)N3CCCc4ccccc43)cc2)no1,52.4% (active)
3,CC(=O)Nc1ccc(-c2cc(NC(C)=O)n(-c3ccccc3)n2)cc1,-2.5%
4,O=C1NC(c2ccccc2)C(C(=O)c2cccs2)=C1O (centres undefined),-9.1%
5,COc1cccc(NC(=O)c2ccccc2-c2nc(-c3ccc(Cl)cc3)no2)c1,16.9%
6,CCOc1ccccc1OCCCC(=O)Nc1ccc(OC)nc1,2.4%
7,CC1=CC(C)(C)N(C(=O)CN2C(=O)c3ccccc3C2=O)c2ccccc21,12.7%
8,Cc1[nH]nc2c1C(C1CC=CCC1)C(C#N)=C(N)O2 (centres undefined),73% (active)
9,COc1ccc(C2=NOC(C(=O)NCc3ccc(F)cc3)C2)cc1 (centres undefined),7%
10,CCOC(=O)C1=C(N)n2c(s/c(=C\c3ccco3)c2=O)=C(C(=O)OCC)C1c1ccco1 (centres undefined),36.1%
11,O=S(=O)(c1ccc(S(=O)(=O)N2CCCC2)cc1)N1CCCCCC1,1.4%
12,O=C(Nc1cc(C(F)(F)F)ccc1N1CCOCC1)c1c(F)c(F)c(F)c(F)c1F,1.3%
13,CC(=O)Oc1ccc(C)cc1-n1nc2ccccc2n1,-18.3%
14,O=C(OCC(=O)N1CCN(c2ccccc2)CC1)C1=COCCO1,-8.1%
15,COc1cccc(Oc2nnnn2-c2ccccc2)c1,-0.2%
16,COc1ccccc1-c1nnc2n1N=C(c1ccc(O)c(O)c1)CS2,48%
17,N#CC1=C2SCC(O)(c3ccccc3)N2C(=O)CC1c1ccccc1F (centres undefined),4.1%
18,CCOC(=O)COc1ccc(S(=O)(=O)N2CCN(c3ccccc3F)CC2)cc1,-0.3%
19,Cc1oc2c(c1C(=O)Nc1cccc(C(=O)O)c1)CCCC2,9.3%
20,COc1ccc(-c2cc(N)n(S(=O)(=O)c3c(F)c(F)c(F)c(F)c3F)n2)cc1OC,59.5% (active)
21,CC1=CC(C)(C)N(S(=O)(=O)c2ccc(F)cc2)c2ccccc21,34.7%
22,COc1ccc(-c2cc(C(=O)N3CCN(c4ccccn4)CC3)c3ccccc3n2)cc1,3.7%
23,Cc1ccc(OCc2nn3c(-c4n[nH]c5c4CCC5)nnc3s2)cc1,3.7%
24,CC(C)CCOc1ccc(C(=O)O)cc1,-1.4%
25,COC(=O)c1c(N)sc(C(C)=O)c1C,-8.8%

row,SMILES,cytotoxicity
1,CCOc1ccc(OCc2ccc(C(=O)Nc3cccnc3)o2)cc1,-3.1%
2,Cc1c(C(=O)N2CCOCC2)[nH]c2c1C(=O)CC(c1ccc(Cl)cc1)C2 (centres undefined),5.8%
3,COc1ccccc1CNC(=O)CCS(=O)(=O)c1cccs1,-8.3%
4,CCOc1c(OC)cccc1C1CC(=O)Nc2cc3c(cc21)OCCO3 (centres undefined),-3.8%
5,O=C(Nc1cccc(-c2cnc3ccccc3n2)c1)c1ccco1,-2.2%
6,Cc1ccccc1NS(=O)(=O)c1cc(S(C)(=O)=O)ccc1Cl,-10.1%
7,O=C(NC1CC1)c1sccc1-n1cccc1,4%
8,O=C(Nc1ccc(N2CCOCC2)c(Cl)c1)c1c(F)c(F)c(F)c(F)c1F,8.9%
9,Cc1cccc(-c2noc(CCC(=O)NCc3ccco3)n2)c1,7.3%
10,COc1ccccc1OCCn1cc(C#N)c2ccccc21,-3.5%
11,CCOC(=O)c1c(C)sc2c1N(C(C)=O)c1cc(Cl)ccc1S2,17.6%
12,CCCS(=O)(=O)c1nnnn1-c1cccc(OC)c1,66.7% (active)
13,Cc1csc(NC(=O)CN2C(=O)C3CC=CCC3C2=O)n1 (centres undefined),-13.5%
14,COC(=O)CSc1nc(-c2ccc(F)cc2)cc(C(F)(F)F)n1,-10%
15,Cc1ccc2c(c1)c(=O)c1c3n2CCN(C(=O)CCl)C3CC1 (centres undefined),102% (active)
16,CCC1=C2CC[C@H]3C(=O)N(CC)C(=O)[C@H]3[C@H]2[C@@]2(Cc3ccccc3)C(=O)N(CC3CC3)C(=O)N2C1=O,2.7%
17,Cc1cc(C)c(S(=O)(=O)NCC2CCC(C(=O)NCCCN3CCOCC3)CC2)c(C)c1 (centres undefined),2.9%
18,O=C(c1ccc(F)cc1)C(CN1CCOCC1)c1ccccc1 (centres undefined),61% (active)
19,CC(=O)c1ccc(Oc2cc(C)nc(-n3nc(C)cc3C)n2)cc1,50.3% (active)
20,Nc1nc(SCc2ccc(Cl)cc2)ns1,-0.5%
21,COc1ccc(C2CC(=O)c3c(C)nc(N4CCN(Cc5ccccc5)CC4)nc3C2)cc1OC (centres undefined),-20.1%
22,O=C(NC(Cc1ccc2c(c1)OCO2)C(=O)N1CCCC1C(=O)O)c1ccccc1 (centres undefined),3.5%
23,COc1ccc(C2C(C#N)=C(C)NC3=C2C(=O)c2ccccc23)cc1 (centres undefined),3%
24,Nc1ccc(C(=O)N2CCCC2)cc1,13%
